Holding throughout (assay): DAPPL (digital affinity profiling via proximity ligation, sequencing); 10 mM Tris-HCl pH 7.5, 50 mM NaCl, 1 mM DTT, 4% glycerol, room temperature, 30 min; GST-TFs on glutathione beads, 16-mer random dsDNA library, 0.1% formaldehyde crosslink after washing; high values mean tight binding
Conditions in all cases: protein: recombinant; tags: N-terminal GST; dsDNA, one strand shown

Experiment [1] addresses T1, FLI1 (Homo sapiens, UniProt Q01543 1-452).
T1 sequence: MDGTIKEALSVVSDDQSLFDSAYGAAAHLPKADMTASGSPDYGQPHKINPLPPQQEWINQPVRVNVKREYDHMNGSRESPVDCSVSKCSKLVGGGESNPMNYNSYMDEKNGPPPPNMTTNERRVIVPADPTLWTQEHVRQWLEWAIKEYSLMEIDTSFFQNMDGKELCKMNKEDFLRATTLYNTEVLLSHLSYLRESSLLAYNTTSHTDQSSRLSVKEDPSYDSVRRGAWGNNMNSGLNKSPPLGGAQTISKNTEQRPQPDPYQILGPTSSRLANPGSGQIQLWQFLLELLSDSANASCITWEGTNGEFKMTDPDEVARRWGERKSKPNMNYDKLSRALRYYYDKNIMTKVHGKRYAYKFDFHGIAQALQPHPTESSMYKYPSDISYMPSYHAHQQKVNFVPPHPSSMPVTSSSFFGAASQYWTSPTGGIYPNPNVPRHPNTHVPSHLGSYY
In outline: (§1)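 Each value of binding signal is a hexamer's read frequency for a factor divided by the same hexamer's frequency in the tag-only sample. Barcoded, bead-captured GST fusions of human transcription factors made in yeast were pooled with that sample and incubated with 200 nmole of a random double-stranded 16-mer DNA library in Tris/NaCl/DTT/glycerol buffer at room temperature for 30 min. Washing, 0.1% formaldehyde crosslinking, proximity ligation, PCR and Illumina NextSeq500 sequencing followed.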

The target of experiment [2] is T2, GABPA (Homo sapiens, UniProt Q06546 1-454).
T2 sequence: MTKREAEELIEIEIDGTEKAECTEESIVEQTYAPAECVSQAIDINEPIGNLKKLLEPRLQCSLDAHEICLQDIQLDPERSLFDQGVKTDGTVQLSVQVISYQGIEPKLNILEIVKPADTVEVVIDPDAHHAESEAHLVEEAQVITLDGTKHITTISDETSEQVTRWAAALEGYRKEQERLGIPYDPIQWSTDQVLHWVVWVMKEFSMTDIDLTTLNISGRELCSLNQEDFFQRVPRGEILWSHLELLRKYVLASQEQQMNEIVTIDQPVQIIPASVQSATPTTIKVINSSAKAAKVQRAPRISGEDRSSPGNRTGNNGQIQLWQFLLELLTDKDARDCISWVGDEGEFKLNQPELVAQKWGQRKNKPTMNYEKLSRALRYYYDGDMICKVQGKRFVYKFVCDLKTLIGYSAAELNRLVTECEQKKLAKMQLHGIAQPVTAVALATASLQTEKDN
In outline: as §1

Experiment [3] concerns the target T3, ERG (Homo sapiens, UniProt P11308 1-479).
T3 sequence: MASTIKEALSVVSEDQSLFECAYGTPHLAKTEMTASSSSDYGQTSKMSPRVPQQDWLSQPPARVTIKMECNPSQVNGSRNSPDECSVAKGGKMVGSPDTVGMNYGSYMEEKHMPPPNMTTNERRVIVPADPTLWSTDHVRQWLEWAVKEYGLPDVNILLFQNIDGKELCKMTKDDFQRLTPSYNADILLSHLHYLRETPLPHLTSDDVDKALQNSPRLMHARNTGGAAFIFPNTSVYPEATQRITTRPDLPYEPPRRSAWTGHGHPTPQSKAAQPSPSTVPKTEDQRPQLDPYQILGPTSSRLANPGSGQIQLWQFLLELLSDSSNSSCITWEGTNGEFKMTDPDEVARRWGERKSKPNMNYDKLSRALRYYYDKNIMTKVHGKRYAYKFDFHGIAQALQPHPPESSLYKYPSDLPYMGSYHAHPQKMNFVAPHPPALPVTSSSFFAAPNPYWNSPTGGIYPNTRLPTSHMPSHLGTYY
In outline:
as §1

The target of experiment [4] is ELF1 (Homo sapiens, UniProt P32519 1-619). The method, boiled down:
as §1

For experiment [5], the target named is T4, EHF (Homo sapiens, UniProt Q9NZC4 1-300).
T4 sequence: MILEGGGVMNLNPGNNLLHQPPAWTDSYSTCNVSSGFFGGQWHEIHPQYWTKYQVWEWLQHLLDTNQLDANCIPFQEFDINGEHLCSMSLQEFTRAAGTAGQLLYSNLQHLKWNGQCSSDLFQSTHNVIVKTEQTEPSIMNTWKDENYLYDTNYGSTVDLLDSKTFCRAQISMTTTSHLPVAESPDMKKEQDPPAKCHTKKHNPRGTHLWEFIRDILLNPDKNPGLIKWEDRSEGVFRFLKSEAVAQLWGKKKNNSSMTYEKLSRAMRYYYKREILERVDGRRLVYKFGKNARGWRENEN
The method, boiled down: as §1

The target of experiment [6] is SPIB (Homo sapiens, UniProt Q01892 1-262). The method, boiled down:
as §1

The target of experiment [7] is ELF4 (Homo sapiens, UniProt Q99607 1-663). The method, boiled down: as §1
Experiment [8] addresses T5, ELK4 (Homo sapiens, UniProt P28324-2 1-405).
T5 sequence: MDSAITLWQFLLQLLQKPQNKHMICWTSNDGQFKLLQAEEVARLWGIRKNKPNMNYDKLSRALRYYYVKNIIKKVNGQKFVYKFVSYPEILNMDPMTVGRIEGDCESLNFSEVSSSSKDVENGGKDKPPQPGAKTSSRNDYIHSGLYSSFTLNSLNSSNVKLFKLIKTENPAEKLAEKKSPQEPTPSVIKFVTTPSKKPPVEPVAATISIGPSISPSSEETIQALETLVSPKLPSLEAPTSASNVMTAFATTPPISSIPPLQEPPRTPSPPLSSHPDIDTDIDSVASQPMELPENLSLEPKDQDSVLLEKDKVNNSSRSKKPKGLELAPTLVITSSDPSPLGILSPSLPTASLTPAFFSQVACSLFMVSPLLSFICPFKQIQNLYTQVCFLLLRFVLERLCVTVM
The method, boiled down:
as §1

For experiment [9], the target named is T6, ELF3 (Homo sapiens, UniProt P78545 1-371).
T6 sequence: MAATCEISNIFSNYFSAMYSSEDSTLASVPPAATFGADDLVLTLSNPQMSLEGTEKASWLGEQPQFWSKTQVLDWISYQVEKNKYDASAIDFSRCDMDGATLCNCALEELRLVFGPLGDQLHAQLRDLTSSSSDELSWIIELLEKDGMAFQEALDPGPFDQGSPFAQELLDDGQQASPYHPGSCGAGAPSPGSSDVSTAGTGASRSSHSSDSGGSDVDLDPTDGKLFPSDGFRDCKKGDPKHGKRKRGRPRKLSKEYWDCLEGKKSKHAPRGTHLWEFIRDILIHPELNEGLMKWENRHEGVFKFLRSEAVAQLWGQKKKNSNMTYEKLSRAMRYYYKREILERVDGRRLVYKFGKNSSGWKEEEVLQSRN
The method, boiled down:
as §1

Experiment [10] deals with ETV1 (Homo sapiens, UniProt P50549 1-477). The method, boiled down:
as §1

The target of experiment [11] is T7, ETV3L (Homo sapiens, UniProt Q6ZN32 1-361).
T7 sequence: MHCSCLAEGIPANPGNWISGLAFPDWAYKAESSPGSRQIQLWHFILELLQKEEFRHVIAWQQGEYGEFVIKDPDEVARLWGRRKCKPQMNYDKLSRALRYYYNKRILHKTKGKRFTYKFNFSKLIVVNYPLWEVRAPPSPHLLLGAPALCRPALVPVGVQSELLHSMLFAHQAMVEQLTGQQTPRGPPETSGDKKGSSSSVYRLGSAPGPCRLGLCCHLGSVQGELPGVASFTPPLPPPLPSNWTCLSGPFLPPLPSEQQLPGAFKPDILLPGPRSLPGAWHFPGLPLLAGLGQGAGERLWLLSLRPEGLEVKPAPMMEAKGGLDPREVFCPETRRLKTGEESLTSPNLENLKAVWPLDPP
In outline: as §1

The target in experiment [12] is T8, ETS2 (Homo sapiens, UniProt P15036 1-469).
T8 sequence: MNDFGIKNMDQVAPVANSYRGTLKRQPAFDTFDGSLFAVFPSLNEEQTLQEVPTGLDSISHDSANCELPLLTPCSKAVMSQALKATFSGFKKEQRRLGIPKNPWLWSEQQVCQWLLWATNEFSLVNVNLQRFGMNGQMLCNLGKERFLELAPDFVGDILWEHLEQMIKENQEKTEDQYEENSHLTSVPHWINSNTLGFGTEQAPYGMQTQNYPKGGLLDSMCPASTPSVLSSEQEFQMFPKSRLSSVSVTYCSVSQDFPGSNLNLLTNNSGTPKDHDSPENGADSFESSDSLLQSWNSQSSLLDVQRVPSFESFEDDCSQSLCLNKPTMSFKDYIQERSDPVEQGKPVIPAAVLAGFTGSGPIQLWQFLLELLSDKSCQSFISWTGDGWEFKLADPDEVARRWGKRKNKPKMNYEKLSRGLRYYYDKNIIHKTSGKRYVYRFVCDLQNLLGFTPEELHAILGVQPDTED
The method, boiled down:
as §1

Experiment [13] concerns the target T9, ETV7 (Homo sapiens, UniProt Q9Y603 1-341).
T9 sequence: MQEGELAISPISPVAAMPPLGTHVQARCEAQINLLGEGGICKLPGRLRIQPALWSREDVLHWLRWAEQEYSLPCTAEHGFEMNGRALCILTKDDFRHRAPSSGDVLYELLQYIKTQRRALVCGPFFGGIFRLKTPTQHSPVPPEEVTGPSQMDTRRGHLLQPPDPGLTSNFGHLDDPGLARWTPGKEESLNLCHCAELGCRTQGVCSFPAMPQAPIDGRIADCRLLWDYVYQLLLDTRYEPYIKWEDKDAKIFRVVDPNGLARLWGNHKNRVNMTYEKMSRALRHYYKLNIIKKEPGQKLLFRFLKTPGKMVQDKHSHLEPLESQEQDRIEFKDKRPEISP
In outline: as §1

SPIB, sequence (Q01892 whole entry): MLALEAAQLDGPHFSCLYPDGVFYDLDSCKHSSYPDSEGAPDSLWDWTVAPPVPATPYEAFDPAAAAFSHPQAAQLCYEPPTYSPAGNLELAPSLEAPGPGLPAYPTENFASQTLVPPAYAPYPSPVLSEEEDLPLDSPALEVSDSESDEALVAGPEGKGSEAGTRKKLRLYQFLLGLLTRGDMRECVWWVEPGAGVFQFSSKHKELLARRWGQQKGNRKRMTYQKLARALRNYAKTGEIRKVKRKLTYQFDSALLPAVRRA
ELF1, sequence (P32519 whole entry): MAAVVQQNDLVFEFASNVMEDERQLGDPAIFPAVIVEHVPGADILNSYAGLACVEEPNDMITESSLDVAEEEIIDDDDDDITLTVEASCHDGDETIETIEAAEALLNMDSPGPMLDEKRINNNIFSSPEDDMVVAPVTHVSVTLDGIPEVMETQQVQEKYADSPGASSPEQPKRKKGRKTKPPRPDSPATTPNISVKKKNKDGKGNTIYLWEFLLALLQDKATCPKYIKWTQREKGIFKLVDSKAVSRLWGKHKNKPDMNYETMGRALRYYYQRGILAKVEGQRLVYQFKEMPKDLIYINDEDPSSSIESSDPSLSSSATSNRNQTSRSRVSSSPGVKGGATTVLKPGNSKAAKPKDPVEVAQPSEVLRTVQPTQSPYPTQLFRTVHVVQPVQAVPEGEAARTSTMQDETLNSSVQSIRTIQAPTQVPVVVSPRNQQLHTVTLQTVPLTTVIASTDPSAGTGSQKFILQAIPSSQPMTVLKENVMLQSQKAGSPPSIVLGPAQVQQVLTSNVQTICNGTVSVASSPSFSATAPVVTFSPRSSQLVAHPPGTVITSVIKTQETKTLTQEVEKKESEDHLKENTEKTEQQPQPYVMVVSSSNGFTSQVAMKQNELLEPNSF
ELF4, sequence (Q99607 whole entry): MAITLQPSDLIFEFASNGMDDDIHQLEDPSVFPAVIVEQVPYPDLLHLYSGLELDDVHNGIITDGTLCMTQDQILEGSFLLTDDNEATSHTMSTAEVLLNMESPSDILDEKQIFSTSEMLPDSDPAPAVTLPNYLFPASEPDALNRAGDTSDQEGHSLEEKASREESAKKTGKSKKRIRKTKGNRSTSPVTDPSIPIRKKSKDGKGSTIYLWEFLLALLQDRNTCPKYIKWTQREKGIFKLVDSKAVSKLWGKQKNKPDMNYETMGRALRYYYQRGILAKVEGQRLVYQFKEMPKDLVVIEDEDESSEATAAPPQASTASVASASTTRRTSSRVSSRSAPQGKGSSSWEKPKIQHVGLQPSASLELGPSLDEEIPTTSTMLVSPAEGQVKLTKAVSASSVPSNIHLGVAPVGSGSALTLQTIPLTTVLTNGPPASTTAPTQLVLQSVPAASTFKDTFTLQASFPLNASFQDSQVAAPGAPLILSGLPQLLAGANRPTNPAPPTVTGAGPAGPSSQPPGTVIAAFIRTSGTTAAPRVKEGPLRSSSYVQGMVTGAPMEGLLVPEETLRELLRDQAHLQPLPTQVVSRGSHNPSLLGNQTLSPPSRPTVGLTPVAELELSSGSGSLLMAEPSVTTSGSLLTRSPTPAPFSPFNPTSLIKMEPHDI
ETV1, sequence (P50549 whole entry): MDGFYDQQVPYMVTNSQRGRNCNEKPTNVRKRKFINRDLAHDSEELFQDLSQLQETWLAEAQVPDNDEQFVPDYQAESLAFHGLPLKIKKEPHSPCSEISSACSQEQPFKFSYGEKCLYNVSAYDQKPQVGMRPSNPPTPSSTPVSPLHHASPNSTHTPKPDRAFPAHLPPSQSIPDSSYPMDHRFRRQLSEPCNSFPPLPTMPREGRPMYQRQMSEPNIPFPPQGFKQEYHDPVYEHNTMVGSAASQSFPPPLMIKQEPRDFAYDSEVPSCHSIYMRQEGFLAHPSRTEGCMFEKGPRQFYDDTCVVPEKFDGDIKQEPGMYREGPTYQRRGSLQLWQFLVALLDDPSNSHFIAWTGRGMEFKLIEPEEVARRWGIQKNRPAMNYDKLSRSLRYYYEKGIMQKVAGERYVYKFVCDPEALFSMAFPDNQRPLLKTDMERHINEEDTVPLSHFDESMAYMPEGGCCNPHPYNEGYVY

In the case of TGTGAT, the binding signal in experiment [1] is 1.16 fold enrichment (6-mer frequency, TF over GST control); in experiment [2], 1.01 fold enrichment (6-mer frequency, TF over GST control); in experiment [3] it was 1.06 fold enrichment (6-mer frequency, TF over GST control); in [4] it was 1.01 fold enrichment (6-mer frequency, TF over GST control); in experiment [5], 1.03 fold enrichment (6-mer frequency, TF over GST control); in [6] it was 1.01 fold enrichment (6-mer frequency, TF over GST control). Besides, the binding signal is 1.05 fold enrichment (6-mer frequency, TF over GST control) in experiment [7]; 1.07 fold enrichment (6-mer frequency, TF over GST control) in experiment [8]; 1.14 fold enrichment (6-mer frequency, TF over GST control) in experiment [9]; 1.08 fold enrichment (6-mer frequency, TF over GST control) in [10]; 1.01 fold enrichment (6-mer frequency, TF over GST control) in experiment [11]; 1.09 fold enrichment (6-mer frequency, TF over GST control) in experiment [12]. In addition, the binding signal in [13] is 1.05 fold enrichment (6-mer frequency, TF over GST control).

Values taken from publication PMC7862700, “An all-to-all approach to the identification of sequence-specific readers for epigenetic DNA modifications on cytosine”.
